Compound activity deposited in PubChem BioAssay by several laboratories.
Anthrax LF prot: anthrax lethal factor protease inhibition. P15917. multiplex microsphere protease cleavage assay, LF. inhibition, % at 10 µM. 360,000 compounds, 0.12% hits. AID 588501
Bead autofluor: compound fluorescence in toxin protease inhibitor counterscreen. fluorescence intensity (no concentration beside the values). compound autofluorescence counterscreen, microsphere flow cytometry; stronger effect = higher value. AID 624483. 360,000 compounds, 3.1% hits; in the data active = fluorescence intensity above about 16000; inconclusive = no clear call, values can overlap the other calls
DUSP3 inh: DUSP3 (human) phosphatase inhibition; recombinant VHR phosphatase, pNPP absorbance; 290,000 compounds, 0.52% hits; AID 1654; inhibition, % at 13.3 µM; in the data active = inhibition above about 50%
Target sequence (P51452 whole entry, looked up): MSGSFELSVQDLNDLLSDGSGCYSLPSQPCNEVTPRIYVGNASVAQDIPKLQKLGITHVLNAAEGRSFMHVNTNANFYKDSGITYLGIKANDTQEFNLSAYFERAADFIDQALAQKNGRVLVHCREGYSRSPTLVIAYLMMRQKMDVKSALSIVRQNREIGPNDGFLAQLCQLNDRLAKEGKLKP
MazF activator: activators of E. coli MazEF toxin-antitoxin RNase | FAM/BHQ RNA-DNA oligo cleavage fluorescence, 5 h | activation, % at 20 µM | 350,000 compounds, 0.32% hits | AID 504720; in the data active = activation above about 50%
Target sequence (P0AE70 whole entry, looked up): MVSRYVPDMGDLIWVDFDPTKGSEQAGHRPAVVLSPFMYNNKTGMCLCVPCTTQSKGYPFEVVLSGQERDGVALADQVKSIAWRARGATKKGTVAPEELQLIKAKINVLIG
BoNT-A LC inh2: BoNT A light chain protease inhibition | 360,000 compounds, 0.17% hits | inhibition, % at 10 µM | multiplex microsphere protease substrate cleavage, flow cytometry
BoNT F protease: inhibitors of Botulinum neurotoxin F light chain protease; Multiplex microsphere protease cleavage assay, flow cytometry; inhibition, % at 10 µM; 360,000 compounds, 0.22% hits; AID 588497; in the data active = inhibition above about 35%, passing the limit was not always enough; inconclusive = no clear call, values can overlap the other calls
Large screens that a line does not name were inactive; ! = not confirmed by another sample. Rows were chosen to be rich in hits. Some 4% of all compounds tested hit in one or more screens of this group. Cut-off read from the data, not from the text of the source, unless noted: active = inhibition above about 30%; inconclusive = no clear call, values can overlap the other calls; inactive = below that.

CCOC(=O)CSc1nnc(-c2cc(OC)c(OC)c(OC)c2)o1	none
CCN1CCN(C(=O)c2ccc3c(=O)n(Cc4ccccc4OC)c(=S)[nH]c3c2)CC1	Bead autofluor 18735
CCCCNC(=O)NNC(=O)c1ccco1	none
COC(=O)/C(=C/c1cn(C)c2ccccc12)[N+](=O)[O-]	none (no result: Anthrax LF prot, Bead autofluor, MazF activator, BoNT-A LC inh2, BoNT F protease)
COc1ccc(-c2n[nH]c(C)c2-c2cnn(-c3ccccc3)c2)c(O)c1	Bead autofluor 19850, BoNT-A LC inh2 inconclusive
O=C(CCC(=O)OC(C(=O)c1ccccc1)c1ccccc1)Nc1ccccc1 (stereo not given)	Bead autofluor 21923
COc1ccc2c(c1)CCc1c(C(=O)NCCc3ccc(OC)c(OC)c3)noc1-2	none
Cn1c(=O)c2c3c(sc2n2cnnc12)CCC3	none
CC(=O)Nc1c(O)nc(SCC(=O)Nc2sc3c(c2C#N)CCCCCC3)[nH]c1=O	Bead autofluor 19485
Cc1ccccc1NS(=O)(=O)c1ccc(NC(=O)CSCc2ccc(Br)cc2)cc1	none
CC(C)(C)OC(=O)NCCc1nnc(SCC(=O)Nc2ccc(Br)cc2)o1	BoNT F protease inconclusive
Cn1sc(NC(=O)c2ccccc2Cl)nc1=O	Bead autofluor 24069
CN(Cc1ccccc1)Cc1c(F)cccc1F	Bead autofluor 22850
CC(=O)c1ccc(N2CCN(C(=S)Nc3ccccc3)CC2)cc1	none
Cn1c(SCc2c(Cl)cccc2Cl)nnc1-c1cccs1	Bead autofluor 18672, BoNT-A LC inh2 inconclusive
COC(=O)Cn1c(=NC(=O)c2cc(-c3cccs3)nc3ccccc23)sc2cc(S(N)(=O)=O)ccc21	BoNT-A LC inh2 37.5
CC1=CC(C)(C)N(C(=O)CSc2nnc(N)s2)c2cc(C)c(C)cc21	Bead autofluor 23062
COC(=O)[C@@H](NC(=O)Nc1cccc(OC)c1)C(C)C	Bead autofluor 21593
S=c1[nH]nc(Cc2ccccc2)n1-c1ccccc1	Bead autofluor 19172, BoNT-A LC inh2 inconclusive
Cc1cc(C)cc(CSCC(=O)N/N=C/c2ccc(OCC(=O)NCc3ccco3)cc2)c1	Bead autofluor 21576
Cc1ccc(CSc2nncn2-c2ccccn2)cc1	none
COc1cc2c3nnc(-c4ccc(F)cc4)c-3cn(Cc3cccc(C)c3)c2cc1OC	MazF activator 250
COC(=O)N/N=C/c1cccc([N+](=O)[O-])c1	none
COc1cc2cc(CN(Cc3ccc4c(c3)OCO4)C(=O)c3ccco3)c(=O)[nH]c2cc1OC	Bead autofluor 16500 (no result: DUSP3 inh)
Cc1c(CN(C)C(=O)c2ccc(Br)o2)cnn1C	Bead autofluor 19727, BoNT-A LC inh2 inconclusive
Cc1cc(N=Cc2c(O)n(-c3ccc4c(c3)OCO4)c(=O)c3ccccc23)ccn1	none
CCn1nnnc1-c1ccc(OC)c(S(=O)(=O)NCCc2ccccc2)c1	Bead autofluor 19509, BoNT-A LC inh2 inconclusive
Cc1nnc(-c2cnn(-c3ccccc3)c2N)n1Cc1ccccc1	Bead autofluor 20987
CCCOc1ccc(C(=O)Nc2ccc(S(=O)(=O)NC3=NCCCCC3)cc2)cc1	none (no result: Anthrax LF prot, Bead autofluor, DUSP3 inh, BoNT-A LC inh2, BoNT F protease)
Cc1nnc(NC(=O)CCSc2ccccc2)s1	Bead autofluor 16606
CN(C)CCNC(=O)C1CCCNC1=O (stereo not given)	Bead autofluor 22891, BoNT-A LC inh2 inconclusive
CC(=O)c1c(C(C)=O)c(C)n(-c2nc(-c3ccc(Br)cc3)c(C)s2)c1C	Bead autofluor 17033
CCO[C@H]1OC(C(=O)N2CCOCC2)=C[C@@H](c2ccc(C(F)(F)F)cc2)[C@@H]1CCCO	none
O=C(NCc1ccccc1)c1cccc(COc2cccc(Cl)c2)c1	none
COc1ccc(C(C)=O)cc1CSc1nnc(-c2ccccc2O)n1-c1ccccc1	Bead autofluor 19750
C=CCn1c2ccccc2c2nnc(SCc3ccc4nonc4c3)nc21	none
O=C(O)c1ccc(NC2CC(=O)N(Cc3ccccc3)C2=O)cc1 (stereo not given)	none
CCN1CCN(c2cc(C)c3cc(NC(=O)c4ccc(C)c(C)c4)ccc3n2)CC1	MazF activator 59 (no result: DUSP3 inh)
Cc1onc(-c2c(F)cccc2Cl)c1C(=O)Nc1cccc(Cn2cccn2)c1	none
CCc1c(C)nc2ncnn2c1N1CCC(C(=O)N2CCN(c3ccccc3)CC2)CC1	none (no result: Anthrax LF prot, Bead autofluor, MazF activator, BoNT-A LC inh2, BoNT F protease)
Cc1cnc2c(C(=O)O)cnn2c1	none
Cc1c(NC(C)c2ccccc2O)c(=O)n(-c2ccccc2)n1C (stereo not given)	Bead autofluor 24008
COc1ccc(OC)c(NC(=O)c2ccccc2SC)c1	Bead autofluor 16141
O=C(CCN1C(=O)/C(=C\c2ccccc2Cl)SC1=S)Nc1cccnc1	none
